These results are taken from PubChem BioAssay (NCI).

Common to all, as to assay: NCI-60 one-dose screen, 48 h (100 = growth as untreated, 0 = no growth, -100 = all killed)
One experiment has as its system NCI-H226 lung. As to conditions: 10 µM unless noted.
The test system of another experiment is NCI-H322M lung. As to conditions: 10 µM unless noted.
The subject of the next experiment is HOP-62 NSCLC. The conditions noted are these: 10 µM unless noted.
The next experiment deals with NCI-H460 lung. As to conditions: 10 µM unless noted.
The subject of the next experiment is HOP-92 NSCLC. The conditions noted are these: 10 µM.
In a further experiment the test system is NCI-H522 lung. As to conditions: 10 µM unless noted.
Another experiment has as its system A549/ATCC NSCLC. As to conditions: 10 µM unless noted.
The next experiment concerns 786-0 renal. The conditions noted are these: 10 µM unless noted.
Another experiment concerns COLO 205 colon. As to conditions: 10 µM unless noted.
The test system of the next experiment is NCI-H23 lung. The conditions noted are these: 10 µM unless noted.

The panel holds about 83,000 compounds, 20% with a hit somewhere; the sample as a whole holds those more often.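 Activity criterion: percent growth below 10, measured after cells in 96-well plates were exposed to a single compound concentration for 48 hours.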 Unmarked numbers belong to inactive results. The source made the active and inactive calls.

Consider `O=c1[nH]c2ccccc2cc1CSc1ccccc1Nc1nccc(-c2ccc(Cl)cc2)n1`, for which the growth was 94.1% in the experiment on NCI-H226 lung; 94.1% in the experiment on NCI-H322M lung; 95.6% in the experiment on HOP-62 NSCLC; 97.5% with NCI-H460 lung; 83.5% in the experiment with HOP-92 NSCLC; 97.4% with NCI-H522 lung. The results for the growth with A549/ATCC NSCLC, in the experiment on 786-0 renal and in the experiment on COLO 205 colon were 95.4%, 101% and 125%, respectively.

Consider `COc1cc(OC)cc(C(=O)Nc2cccc(C#Cc3cccc4[nH]nc(N)c34)c2)c1`, for which the growth with NCI-H226 lung was 30.8%; in the experiment on NCI-H322M lung it was 53.6%; with HOP-62 NSCLC, 39%; in the experiment on NCI-H460 lung, 13%; in the experiment on HOP-92 NSCLC, 43%; with NCI-H522 lung, 2.45% (active). Moreover, the figures for the growth in the experiment on A549/ATCC NSCLC, with 786-0 renal and with COLO 205 colon were 33.7%, 46.5% and 6.38% (active), respectively.

As for `C=C(C)[C@@H]1CC[C@]2(COC)CC[C@]3(C)[C@H](CC[C@@H]4[C@@]5(C)CCCNC(C)(C)[C@@H]5CC[C@]43C)[C@@H]12`, the growth in the experiment with NCI-H23 lung was 59.6%; in the experiment with NCI-H226 lung, 74.1%; in the experiment on NCI-H322M lung, 82.6%; in the experiment with HOP-62 NSCLC, 71.1%; with NCI-H460 lung, -30% (active); with A549/ATCC NSCLC, 39%. The growth in the experiment on 786-0 renal is 31.4%; in the experiment on COLO 205 colon, -49.2% (active).

As for `O=c1[nH]c(Sc2sc3ccc(Cl)cc3c2CBr)nc(=S)[nH]1`, the growth in the experiment with NCI-H226 lung was 55.1%; in the experiment with NCI-H322M lung, 39.7%; in the experiment on HOP-62 NSCLC, 28.2%; in the experiment on NCI-H460 lung it was 21.5%; with HOP-92 NSCLC, 1.66% (active); with NCI-H522 lung it was 13%. For the same compound, the figures for the growth in the experiment on 786-0 renal and with COLO 205 colon were 51% and 108%, respectively.

Turning to `CCCCCCCn1cc2c(NCCc3ccccc3)ncnc2n1`, the growth in the experiment with NCI-H226 lung is 103%; with NCI-H322M lung, 102%; with HOP-62 NSCLC it was 94.1%; in the experiment on NCI-H460 lung, 100%; in the experiment with HOP-92 NSCLC, 94.2%; in the experiment on NCI-H522 lung, 95.3%. The results for the growth in the experiment on A549/ATCC NSCLC, with 786-0 renal and in the experiment with COLO 205 colon were 98.2%, 99.5% and 129%, respectively.

Turning to `COc1ccc(-c2nc(C(Cl)Cl)nc3cc(-c4ccccc4)nn23)cc1`, the growth is 63.2% in the experiment with NCI-H226 lung; -33.8% (active) with NCI-H322M lung; -11.5% (active) in the experiment on HOP-62 NSCLC; -75.9% (active) in the experiment with NCI-H460 lung; -14.8% (active) in the experiment on HOP-92 NSCLC; -59.4% (active) in the experiment on NCI-H522 lung. For the same compound, the values for the growth in the experiment on 786-0 renal and with COLO 205 colon were 68.8% and -74.6% (active), respectively.

Turning to `CCNC(=O)Oc1ccc(/C(=C(/C)c2ccccc2)c2ccc(OCCN3CCCCCC3)cc2)cc1`, the growth in the experiment with NCI-H226 lung is 55%; in the experiment with NCI-H322M lung, 71.1%; in the experiment on HOP-62 NSCLC it was 6.15% (active); in the experiment with NCI-H460 lung it was -67.3% (active); in the experiment on HOP-92 NSCLC, -12.8% (active); in the experiment on NCI-H522 lung, 63.8%. For the same compound, the results for the growth in the experiment on A549/ATCC NSCLC, with 786-0 renal and in the experiment on COLO 205 colon were 36.1%, -91.7% (active) and -75.7% (active), respectively.

For `CS(=O)(=O)c1ccc(-n2cc(/C=N/O)c(-c3ccccc3)n2)cc1`, the growth in the experiment with NCI-H226 lung was 77.1%; in the experiment with NCI-H322M lung, 81.7%; in the experiment with HOP-62 NSCLC, 89.5%; in the experiment on NCI-H460 lung, 93.9%; in the experiment on NCI-H522 lung it was 70.3%; in the experiment on A549/ATCC NSCLC, 77.2%. The figures for the growth in the experiment with 786-0 renal and in the experiment on COLO 205 colon were 79.1% and 101%, respectively.

As to `C=CCOc1cccc(/C=C2\SC(=S)N(C3CC(=O)N(c4ccc(Br)cc4)C3=O)C2=O)c1` (stereo not drawn), the growth was 101% in the experiment on NCI-H226 lung; 102% in the experiment with NCI-H322M lung; 100% with HOP-62 NSCLC; 104% in the experiment with NCI-H460 lung; 107% in the experiment with HOP-92 NSCLC; 101% in the experiment with NCI-H522 lung. In addition, the growth is 105% in the experiment on A549/ATCC NSCLC, 104% with 786-0 renal and 126% in the experiment with COLO 205 colon.

`Fc1ccc(-c2cc3nc(C(Cl)Cl)nc(-c4ccc(F)cc4)n3n2)cc1`: the growth is 79.1% with NCI-H226 lung; -30.3% (active) in the experiment on NCI-H322M lung; -27.6% (active) with HOP-62 NSCLC; -52.9% (active) with NCI-H460 lung; -3.1% (active) in the experiment on HOP-92 NSCLC; 0.105% (active) in the experiment on NCI-H522 lung. The growth was -26.8% (active) in the experiment with A549/ATCC NSCLC, 51.4% in the experiment with 786-0 renal and -70.2% (active) with COLO 205 colon.

On to `COc1ccc(-c2nc3ccc(-c4nnc(SCC(=O)Nc5ccc(C(=O)/C=C/c6ccc(Cl)cc6)cc5)o4)cc3[nH]2)cc1`, for which the growth in the experiment with NCI-H226 lung was 94.1%; with NCI-H322M lung, 100%; in the experiment on HOP-62 NSCLC, 99.5%; with NCI-H460 lung, 104%; in the experiment with HOP-92 NSCLC, 95%; in the experiment on NCI-H522 lung it was 95.3%. The growth with A549/ATCC NSCLC was 105%; with 786-0 renal, 99.1%; in the experiment with COLO 205 colon it was 117%.

In the case of `NS(=O)(=O)c1ccc(Nc2nc(SCc3ccccc3)nc3ccccc23)cc1`, the growth in the experiment on NCI-H226 lung was 76.8%; in the experiment on NCI-H322M lung, 88.7%; in the experiment on HOP-62 NSCLC it was 86.2%; with NCI-H460 lung, 45.1%; in the experiment with HOP-92 NSCLC, 55.4%; in the experiment on NCI-H522 lung, 81.3%. Also, the growth was 52.6% with A549/ATCC NSCLC, 40.3% in the experiment on 786-0 renal and 79.6% in the experiment with COLO 205 colon.

On to `CN(C)C(=O)c1cc(-c2ccc3ncnc(NCc4ccccc4)c3c2)cnc1N`, for which the growth is 91.6% with NCI-H23 lung; 91.8% in the experiment on NCI-H226 lung; 87% with NCI-H322M lung; 63.2% with HOP-62 NSCLC; 104% in the experiment with NCI-H460 lung; 72.9% with A549/ATCC NSCLC. The growth in the experiment on 786-0 renal is 67.7%; with COLO 205 colon, 116%.

On to `COc1ccc2c(c1)c(-c1cc(N)n3nc(-c4cn(C)c5ccc(OC)cc45)cc3n1)cn2C`, for which the growth with NCI-H226 lung is 126%; in the experiment with NCI-H322M lung, 101%; in the experiment with HOP-62 NSCLC it was 103%; in the experiment on NCI-H460 lung, -64.3% (active); with NCI-H522 lung it was 109%; in the experiment with 786-0 renal, 91.9%. Besides, the growth with COLO 205 colon was 123%.

For the compound `Cc1cc(C(NC(=O)CCCCCNc2cccc3c2C(=O)N(C2CCC(=O)NC2=O)C3=O)c2ccc3c(c2)OC(F)(F)O3)c(O)c2ncccc12` (stereo not drawn), the growth was 72.8% with NCI-H226 lung; 71.1% with NCI-H322M lung; 51.1% with HOP-62 NSCLC; 14.7% in the experiment on NCI-H460 lung; 4.13% (active) in the experiment with HOP-92 NSCLC; 72.1% in the experiment with NCI-H522 lung. Besides, the growth in the experiment with A549/ATCC NSCLC was 66.7%; in the experiment with 786-0 renal it was 79.2%; in the experiment on COLO 205 colon, 111%.
